Compound activity deposited in PubChem by several laboratories.
bovine MsrA act: bovine methionine sulfoxide reductase A activation; purified bovine MsrA, absorbance read-out; activation, % at 10.6 µM; actives 0.3% (n = 360,000); in the data active = activation above about 7.5%;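 note: 0% = vehicle and 100% = reference activator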
MsrA inhibitor: inhibits bovine methionine sulfoxide reductase A; purified bovine MsrA, absorbance read-out; actives 0.75% (n = 360,000); inhibition, % at 15.5 µM; in the data active = inhibition above about 4.5%;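 note: 0% = vehicle wells with enzyme and 100% = reference inhibitor wells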
rCAG binder: molecules binding r(CAG) RNA repeats; r(CAG) RNA repeat, TO-PRO-1 dye displacement fluorescence; inhibition, % at 3 µM; actives 1.3% (n = 370,000);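 active = inhibition above the plate cutoff, the mean of all test compounds on that plate plus 3 SD, cut at about 35% in these data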;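 note: 0% = DMSO alone and 100% = 100 µM mitoxantrone as full dye displacement; higher means more dye released from RNA so lower well fluorescence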
NadD inh: inhibitors of Staphylococcus aureus NadD. purified NadD enzyme, colorimetric absorbance read-out. inhibition, % at 20 µM. actives 0.78% (n = 360,000). AID 602399; in the data active = inhibition above about 26%
Active calls of the source: *. Only some compounds are listed: those with a hit (about 2.7% of all), similar ones and a draw of the others.

Results for CCOc1ccc(N2C(=O)/C(=C/c3ccco3)C(=O)NC2=S)cc1 ?
bovine MsrA act: -10.4; NadD inh: 86.8*

What do the screens show for `O=C1NC(=O)C(=Cc2ccc(-c3ccccc3[N+](=O)[O-])o2)C(=O)N1`?
bovine MsrA act: -1.0; MsrA inhibitor: 1.8; rCAG binder: 1.3; NadD inh: 23.5

What do the screens show for `CCN(CC)c1ccc(/C=C2/C(=O)NC(=O)N(CC3CCCO3)C2=O)cc1` (stereo not given)?
bovine MsrA act: -7.2; MsrA inhibitor: 5.2*; rCAG binder: -5.8; NadD inh: 7.7

Results for Cc1ccc(OC(F)F)c(N2C(=O)C3C4CCC(O4)C3C2=O)c1 (stereo not given) ?
bovine MsrA act: -1.0; MsrA inhibitor: -0.6; rCAG binder: 1.7; NadD inh: -8.1

How did CCN(CC)C(=O)c1ccc2c(c1)C1C=CCC1C(C(=O)O)N2 (stereo not given) do in these assays?
bovine MsrA act: -2.0; MsrA inhibitor: 2.3; rCAG binder: 46.0*; NadD inh: 18.6

Results for Cc1cccc(N2C(=O)NC(=O)/C(=C\c3cc(C)n(-c4sc5c(c4C#N)CCCC5)c3C)C2=O)c1C ?
bovine MsrA act: -2.2; MsrA inhibitor: -0.5; rCAG binder: 7.7; NadD inh: 29.1*

What do the screens show for `Oc1ccc(CCNCc2cc3c(cc2Br)OCO3)cc1`?
bovine MsrA act: -7.9; MsrA inhibitor: -1.9; rCAG binder: 1.9; NadD inh: -4.6

What do the screens show for `O=c1[nH]c(=S)n(Cc2ccc(F)cc2)c(O)c1C=NCCCn1ccnc1`?
bovine MsrA act: -5.5; MsrA inhibitor: 4.5*; rCAG binder: -2.7; NadD inh: -6.9

What do the screens show for `Clc1cccc(N2Cc3cc(-c4ccccc4)ccc3-n3nncc3C2)c1`?
bovine MsrA act: -4.7; MsrA inhibitor: 0.3; rCAG binder: 8.8; NadD inh: 33.1*

How did Cc1cc(OCC(=O)NCc2ccncc2)c2c3c(c(=O)oc2c1)CCC3 do in these assays?
bovine MsrA act: -5.3; MsrA inhibitor: 0.7; rCAG binder: 0.5; NadD inh: -0.9

Results for CN1C(=O)NC(=O)/C(=C/c2ccc([N+](=O)[O-])s2)C1=O ?
bovine MsrA act: 0.4; MsrA inhibitor: 1.8; rCAG binder: 19.3; NadD inh: 13.3

Results for COc1ccc(/C=C2/C(=O)NC(=O)N(c3ccc(C)c(C)c3)C2=O)cc1CN1C(=O)c2ccccc2C1=O ?
bovine MsrA act: 0.2; MsrA inhibitor: 1.6; rCAG binder: 8.1; NadD inh: 28.8*

How did O=c1[nH]c(=O)n(CCC2=CCCCC2)c(O)c1/C=N/Nc1cccc2ccccc12 do in these assays?
bovine MsrA act: -2.5; MsrA inhibitor: 1.0; rCAG binder: 25.5; NadD inh: 30.5*

Results for CC(C)(C)c1cc(O)ccc1O ?
MsrA inhibitor: 1.2; rCAG binder: 0.4

How did Cc1cccc(N2C(=O)NC(=O)/C(=C\c3ccc4c(c3)CCCN4Cc3ccccc3)C2=O)c1 do in these assays?
bovine MsrA act: -4.5; MsrA inhibitor: 1.9; rCAG binder: 9.2; NadD inh: 37.5*

What do the screens show for `COc1ccccc1-n1c(/C=C/c2ccc(O)cc2)nc2ccccc2c1=O`?
bovine MsrA act: -2.2; MsrA inhibitor: 4.6*; rCAG binder: 5.2; NadD inh: 8.1

Results for CCC(C)N1C(=O)/C(=C/c2ccc3c(c2)CCN3CCCCl)C(=O)NC1=S (stereo not given) ?
bovine MsrA act: -5.1; MsrA inhibitor: 2.2; rCAG binder: 26.0; NadD inh: 39.7*

Results for COC(=O)C1=C(c2cc3ccccc3o2)C[C@@H]2CC[C@H]1N2C(=O)NCc1cccc2ccccc12 ?
bovine MsrA act: -2.6; MsrA inhibitor: 0.7; rCAG binder: 19.9; NadD inh: 8.4

How did O=C1NC(=O)C(=Cc2ccc(-c3cc(Cl)ccc3[N+](=O)[O-])o2)C(=O)N1 do in these assays?
bovine MsrA act: 1.0; MsrA inhibitor: 3.3; rCAG binder: 3.0; NadD inh: 38.2*

How did O=C(O)c1nn(Cc2ccc(Cl)cc2)c2ccccc12 do in these assays?
bovine MsrA act: -3.7; MsrA inhibitor: 0.4; rCAG binder: 5.7; NadD inh: 2.4

How did O=c1[nH]c(=S)n(C2CC2)c(O)c1/C=N/Nc1cccc2ccccc12 do in these assays?
bovine MsrA act: -2.8; MsrA inhibitor: 1.1; rCAG binder: 33.9; NadD inh: 29.7*

What do the screens show for `O=C1NC2C(O)C(O)C(O)C(O)C2c2cc3c(c(O)c21)OCO3` (stereo not given)?
bovine MsrA act: -4.2; MsrA inhibitor: -0.5; rCAG binder: 2.1; NadD inh: 0.2

What do the screens show for `O=c1[nH]c(=S)n(-c2cccc(Cl)c2)c(O)c1C=NCCN1CCNCC1`?
bovine MsrA act: 0.8; MsrA inhibitor: 2.6; rCAG binder: 12.4; NadD inh: -4.8

How did O=C1NC(=O)C(=Cc2ccc(SC3CCCCC3)o2)C(=O)N1 do in these assays?
bovine MsrA act: -2.4; MsrA inhibitor: 0.2; rCAG binder: 30.9; NadD inh: 36.5*

What do the screens show for `NC(Cc1ccc(O)cc1)C(=O)NN=Cc1ccc(N(CCCl)CCCl)cc1` (stereo not given)?
bovine MsrA act: -6.4; MsrA inhibitor: 7.7*; rCAG binder: 7.9; NadD inh: 13.6

What do the screens show for `O=C(O)c1ccccc1NC(=O)N1C[C@H]2C[C@@H](C1)c1cccc(=O)n1C2`?
bovine MsrA act: 0.8; MsrA inhibitor: 1.0; rCAG binder: 1.2; NadD inh: 1.4

Results for O=c1[nH]c(=S)n(C2CC2)c(O)c1/C=N/Nc1ccccc1 ?
bovine MsrA act: -3.6; MsrA inhibitor: 2.1; rCAG binder: 12.8; NadD inh: 3.4

Results for CCC(=NCCO)c1c(O)n(C2CCCCC2)c(=O)[nH]c1=O ?
bovine MsrA act: 2.3; MsrA inhibitor: -0.6; rCAG binder: -1.9; NadD inh: 5.7

Results for O=C(O)c1ccc(N=Cc2c(O)[nH]c(=O)[nH]c2=O)cc1 ?
bovine MsrA act: -3.0; MsrA inhibitor: 4.6*; rCAG binder: -2.4; NadD inh: 1.9

What do the screens show for `C[C@H](NC(=O)OCc1ccccc1)[P+](=O)O`?
rCAG binder: 2.8

How did CC(C)c1ccc(-n2c(O)c(/C=N/NC(=O)c3ccncc3)c(=O)[nH]c2=O)cc1 do in these assays?
bovine MsrA act: -5.2; MsrA inhibitor: 2.9; rCAG binder: 24.4; NadD inh: 4.4

How did CCOP(=O)(OCC)c1cc(CC)ccc1O do in these assays?
bovine MsrA act: -1.1; MsrA inhibitor: 1.6; rCAG binder: -3.8; NadD inh: -4.0

Results for Cc1ccc(N2C(=O)NC(=O)/C(=C/C=C/c3ccco3)C2=O)cc1 ?
bovine MsrA act: -7.7; MsrA inhibitor: -0.4; rCAG binder: 29.0; NadD inh: 4.7

Results for CC(CCN1CC1)=NNC(=O)Nc1cccc2ccccc12 ?
bovine MsrA act: -0.5; MsrA inhibitor: -1.2; rCAG binder: 6.3; NadD inh: 14.9
